Experimental data from PubChem BioAssay AID1839 (Johns Hopkins Ion Channel Center, 2009).
Hit rate of the full screen: of about 2,400 compounds, about 220 (9.2%) were called active. The list comes from a sample in which actives are over-represented; it also holds similar structures and randomly drawn compounds. A number with no mark means an inactive call.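 The calls were made as follows: active = signal change above the mean of dofetilide-free buffer controls plus 3 SD, so a positive margin; inactive = the rest.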

Test: thallium signal changes without hERG – cell-based, CHO-K1 parental line, FluxOR thallium flux, counter-screen for hERG block protection project, confirmation (AID 1839);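 also: compounds applied alone with no dofetilide to cells lacking hERG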
Settings: CHO-K1 parental cells, FluxOR thallium flux fluorescence; at 10 µM

SMILES	signal change vs control minus 3*SD hit threshold (margin above threshold, higher = more increase)
Cc1nn(-c2ccc(Cl)cc2)c2sc(C(=O)c3c(N)n(C)c(=O)n(C)c3=O)cc12	-34.5%
CCc1nccn1S(=O)(=O)c1ccc2ccc(C)cc2c1	-33.5%
Cc1ccc(/C=C(\NC(=O)c2ccccc2)C(=O)N2CCCCC2)cc1	-35.4%
CSC1=C(C#N)C(CC(C)C)C2=C(CCCC2=O)N1 (stereo unspecified)	-26.3%
Cc1ccccc1C(=O)NNC(=O)c1cccc([N+](=O)[O-])c1	-30%
CCN(CC)S(=O)(=O)c1cc(OC)ccc1N=Nc1ccc(O)c2ncccc12	5.8% (active)
COc1cc(C2NC(=O)NC(O)(C(F)(F)F)C2C(C)=O)cc(OC)c1OC (stereo unspecified)	-34.1%
Cc1ccc(O)c(Sc2cc(C)ccc2O)c1	-41.7%
COc1ccc(NC(=O)CCN2C(=O)C3C4C=CC(C4)C3C2=O)cc1 (stereo unspecified)	-35%
CC(NC(=O)CCCn1cc([N+](=O)[O-])cn1)c1ccccc1 (stereo unspecified)	-29.8%
O=C(NC(=S)Nc1nc(-c2ccc([N+](=O)[O-])cc2)cs1)c1ccco1	1% (active)
Cc1cc(NC(=O)CCCn2cnc([N+](=O)[O-])n2)no1	-28.2%
Cc1nnc(C)n1/N=C/c1cc(Br)cc(Br)c1O	-18.1%
Cc1cccc(NC(=O)C(=O)NNC(=O)c2ccc(C(C)(C)C)cc2)c1	44.5% (active)
CCCCn1nc(NC(=O)COC)c2cc3ccc(C)cc3nc21	-27.6%
Cc1cccnc1NC(=O)c1csnn1	-24.6%
N#Cc1cccc(NC(=O)c2nc(-c3ccccc3)n(-c3ccccc3)n2)c1	-41.8%
O=C(NC(=S)Nc1cccc(C(F)(F)F)c1)c1csnn1	52.4% (active)
Cc1ccc(-c2nc3c(Cl)cc(Cl)cc3c(=O)n2O)cc1	65.6% (active)
COCC1CCCN(C(=O)c2ccc3oc(C(C)C)nc3c2)C1 (stereo unspecified)	-17.8%
c1ccc(-c2ccc(-c3ccncn3)cc2)cc1	-28.8%
Cc1occc1C(=O)NNC(=S)NC(=O)COc1ccc(Cl)cc1Cl	-23.7%
CN(C)CCOC(=O)C1(c2ccccc2)CCCC1	-31.9%
O=C(c1cccs1)N1CCN(C23CC4CC(CC(C4)C2)C3)CC1	-34.9%
CCC1CCc2c(sc(NC(=O)C3CC=CCC3C(=O)O)c2C#N)C1 (stereo unspecified)	-5.5%
COc1ccc(OCC(=O)Nc2c3c(nn2-c2ccc(OC)cc2)CS(=O)(=O)C3)cc1	-14.9%

SMILES	signal change vs control minus 3*SD hit threshold (margin above threshold, higher = more increase)
O=C(COC(=O)c1cnccn1)c1ccc(Cl)cc1	-30.4%
COc1ccc(-c2ccc(/C=N/NC(=O)c3cccnc3)o2)c([N+](=O)[O-])c1	-34.4%
CCOC(=O)c1c(O)c2ccccc2n(C)c1=O	-25%
Cc1cc2ccccn2c1C(=S)NC(=O)c1ccccc1	2.8% (active)
O=c1c(-c2ccccc2)[n+]([O-])c2ccccc2n1O	-26.3%
Oc1c(Br)cc(Cl)cc1C=Nc1ccccc1Br	-1.8%
COC(=O)c1c(NS(=O)(=O)Cc2ccccc2)sc2c1CCCC2	-1.7%
CCNC(=O)C/C(C)=N/NC(=O)C(=O)Nc1ccc(CC)cc1	-7.4%
Cc1[nH]c(=S)sc1Cc1ccc(Cl)c(Cl)c1	-29.6%
O=C(NC(=S)N1CCCCCC1)c1ccc(Cl)cc1Cl	-16.7%
Nc1ccc2c(c1)C(=O)C(=O)c1ccccc1-2	-22.4%
COc1ccc(C(=O)CC(=O)C(=O)Nc2ccccc2)cc1	-20.3%
COc1ccc(OCC(=O)NNC(=O)C(=O)Nc2ccc(C)cc2)cc1	-35.4%
CCCCCC/C(C)=C1/SC(=S)NC1=O	39.1% (active)
CCOC(=O)C1=NN(C(=O)c2ccccc2)C(O)(c2ccc(C)cc2)C1 (stereo unspecified)	-27.5%
O=C(Nc1nc2c(Br)cc(Br)cc2c(=O)s1)C1CCC1	-21%
CCC(C)(C)NC(=O)c1ccc(Sc2nncn2C)c([N+](=O)[O-])c1	-27.2%
CCC1(C)Cc2c(sc3nc(SC)[nH]c(=S)c23)CO1 (stereo unspecified)	48.8% (active)
CN(Cc1ccccc1)C(=S)NC(=O)c1cccs1	-20.6%
COc1ccccc1NC(=O)C(=O)NNC(=O)COc1ccc2ccccc2c1	59.2% (active)
CSc1nsc(SCC(=O)Nc2ccccc2C(=O)O)n1	-22.4%
CCc1ccc(S(=O)(=O)NC(=S)NC2CCCCC2)cc1	1.9% (active)
CCOC(=O)c1n[nH]n2c1nc(=S)c1ccccc12	12.1% (active)
Oc1c(N=NC(=S)Nc2ccccc2F)c2ccccc2n1Cc1ccccc1	-17.5%
COc1ccc(NC(=S)Nc2ccccn2)cc1	-35.9%
